# PubChem BioAssay AID1347426 (Functional Genomics Laboratory (NCATS/FGL), 2020)
# Hit rate of the full screen: of about 31,000 sequences, about 1,400 (4.5%) were called active.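 The calls were made as follows: active = median seed-adjusted z-score above 1 or below -1; inactive = the rest.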 The entries come from a sample that favours actives as a whole.
# Assay: Novel Modifiers of Survival Motor Neuron (SMN) Protein: Gene Identification via Genome-wide siRNA Screen;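 also: luminescence tracks full-length SMN protein made from the SMN2 reporter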
# Conditions: HEK293T SMN2-luciferase reporter, siRNA knockdown, 72 h; actives lie on both sides
# How it was run: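 Steps: spot 1 pmol siRNA, add Lipofectamine RNAiMax in serum-free DMEM, seed HEK293T SMN2–luciferase reporter cells; incubate 72 h at 37 °C; add ONE-Glo; normalize luminescence to control siRNA, log10, MAD. Candidates: |MAD| > 1.0.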
row,Sequence,median seed-adjusted z-score
1,CGUCAACGAUCGGAAGAAATT against TTLL9,0.0534 (inactive)
2,GCUCGAGUGGAAGAACUCATT against GLMN,0 (inactive)
3,CUACCACGCAGUCAACCUUTT against LTB4R2,-0.26 (inactive)
4,CGGAUGUUCUUUACACUAUTT against HNRNPL,1.04 (active)
5,CCAUUUGAGGUGAACCGUATT against RFWD3,0.554 (inactive)
6,CGUGUUCAGUGGAAUCACATT against NPC1,-0.195 (inactive)
7,CGGUGACUGUGAACGGCAATT against DNAJB8,-1.09 (active)
8,CAAUGUUCCUCUACCUCUATT against MAL2,-0.604 (inactive)
9,GGACAGCUACGUGAAGAUUTT against PAK6,-0.57 (inactive)
10,GCAGAAGACUAGAGAGACUTT against ABCC5,0.00533 (inactive)
11,CAUUGGACAGUAUUACAAATT against UBE2U,-0.0545 (inactive)
12,GGAGAGACAUCGUCAGCUATT against AGXT,0.017 (inactive)
13,GAACGAAAGGUCCUCAGUATT against SPATA21,-1.03 (active)
14,GCGCAGACGUGAUUGUCAATT against DAO,-0.00887 (inactive)
15,GGCCUAUGCUAAUCAUUCUTT against FANCA,0.418 (inactive)
16,GGAGUAUAUUGAGUAUGGATT against CNOT1,1.2 (active)
17,CCAUUGAUCUGCACUACUATT against NUP85,0.948 (inactive)
18,CAAUCAGCAGAGUUACAUUTT against CPEB3,0.086 (inactive)
19,CCGCAGUUCUAGGUCCAAUTT against ABCC2,-0.0464 (inactive)
20,GCAGCAUACAGGAAUACCATT against ATRNL1,-0.142 (inactive)
21,GCACAUAAGGAGGCGAUUATT against WDR33,3.27 (active)
22,AGAGCUCACUCGUCCCAAUTT against CXCL16,0.201 (inactive)

row,Sequence,median seed-adjusted z-score
1,CGACACCAGGAGUACCUCUTT against IKBKE,0.122 (inactive)
2,GGUCUAGCCUUGAUCAGAATT against SHROOM3,0.779 (inactive)
3,AGAUUACGUUGAAGAACGATT against GNGT1,-0.0382 (inactive)
4,GAUCAUCUCUGAAACAGCATT against GYG1,0.119 (inactive)
5,GUGCAUCUCUUGACAAUUUTT against LIPI,0.65 (inactive)
6,GCCGAUACCUUCACUCGAATT against TAP1,-0.506 (inactive)
7,GUCAGAUACAUGAACCAGATT against JMJD1A,0.466 (inactive)
8,CCCACUAUGCAAAAUGUAATT against PCMT1,0.139 (inactive)
9,GGCUCUUCAUGGACCUUCATT against GPR173,-0.147 (inactive)
10,GUACCUUGAGAAGAAAUUUTT against ACCN1,-0.325 (inactive)
11,GGAAGAAGGUUCUCAAACATT against RETSAT,-1.7 (active)
12,GAUCAGGACUUUAUGUUCATT against ZNF225,0.0761 (inactive)
13,CAAUUUUGCAGGCAACUUUTT against SCYE1,0.437 (inactive)
14,GGAUUCCAAUCUUAGCUUUTT against RLN1,0.0637 (inactive)
15,CCACCAACGAAUACGUCUATT against PRKCSH,-0.0512 (inactive)
16,GCCUCUUAAUUUACCAGAATT against OGN,0.0889 (inactive)
17,GAUAUUGCACAAAUCUAUATT against UBE2D1,0.508 (inactive)
18,CAGUUUCAACUUUAUCAGATT against RNF144B,0.642 (inactive)
19,GAACAUCUCUUGUGGUAUUTT against SLC22A16,0.0878 (inactive)
20,GGUUCGGCAUGAGUGUGAATT against ZNF187,0.419 (inactive)
21,GGAAAUGAGUGUCUGAACATT against CHMP6,-1.81 (active)
22,GAUUGGACCUAACAAUGGATT against NEIL3,0.0736 (inactive)

row,Sequence,median seed-adjusted z-score
1,GGGUUAGUGGAGACCUUUATT against ATPAF1,0.393 (inactive)
2,CAUAGAUUCUGUACGGCAATT against MPP5,0.429 (inactive)
3,AGUGUCUACUGUGAGAAUATT against TRAF4,-1.16 (active)
4,UGACUGCGGAUAUAACUGATT against LMAN2,-0.0921 (inactive)
5,GCAAGUACCUGUAAUUGAATT against KLF3,0.628 (inactive)
6,AGCACAUCUCGGUCCUCCATT against MAPK8IP2,0.284 (inactive)
7,CAGUUAUGAUUGGUGGAGATT against CDC42,-0.0938 (inactive)
8,GCAAGAAGAGAUUAGCAAATT against EIF2C2,-0.183 (inactive)
9,UCCUCAACGUGUGCGAUGATT against KCNG1,-0.00995 (inactive)
10,CCAUCUAGCUUAUCGAUAUTT against DYRK3,0.358 (inactive)
11,CAGUGUUCGUUCAACCCUATT against ZNF665,1.13 (active)
12,CUGUAUGGGUGGUCAAUCATT against ABCA1,-1.27 (active)
13,GGAGUUCUGUAACUCACUUTT against SLC38A2,-1.04 (active)
14,AAACAAUUCCAGUCCAGUUTT against IL8RA,0.316 (inactive)
15,GCUCAUUCCUUUUCGAGCATT against PEG3,0.5 (inactive)
16,CUACAGUCGGGAACAUGAATT against CLK3,-1.11 (active)
17,GCUUGUCUUUCAACCCGAUTT against PARP4,-0.226 (inactive)
18,GCAAAUGGGAGGUUGGAAATT against ZIK1,-0.0627 (inactive)
19,GGAAAAUCAUUGUGCUAAUTT against VN2R1P,-0.25 (inactive)
20,GCUGCUGAAAGAUAUGAAATT against SPCS3,0.417 (inactive)
21,UGAACUUGAUGAAGGAGAATT against S100A7L2,0.283 (inactive)
22,GGUUCUAUAGCAGACAAUATT against LOC81691,-0.285 (inactive)

row,Sequence,median seed-adjusted z-score
1,CAGUGGAUCAAAUAACGCATT against ADAMTS20,1.44 (active)
2,GCGGUAAACUCGACACGUUTT against MARK3,0.271 (inactive)
3,GGAAUGCAAUUCUCAGAGATT against LCN2,0.123 (inactive)
4,CAUACUUUUUGGAUAGACATT against MTX1,-0.159 (inactive)
5,GGCUGUGCAUAAACGAGAATT against GTF2E1,1.76 (active)
6,GCGAAUGAGUGGUAGAGGATT against ARHGAP21,0.229 (inactive)
7,GCUGAGCUCAGUAACCACATT against LCAT,0.526 (inactive)
8,GCAAGGCAAUGCAAACGAATT against DDX43,-0.452 (inactive)
9,GCACAAGACGAACUCAGUATT against UBE2J2,-0.341 (inactive)
10,CCAGUUUAUUGGAAACCGATT against NOP56,0.307 (inactive)
11,CCAAGAAGAUCAGCACCUUTT against GPR26,-1.33 (active)
12,GAAUAGAGAUCAAAUUCCATT against CD163,0.021 (inactive)
13,GGAACCCUUUGAUCAAUUUTT against ADAMTS7,0.146 (inactive)
14,GAUCUACCCUGCUCACGAUTT against ETHE1,0 (inactive)
15,GGAACAGUCAUGCUGGAUATT against SLC4A7,0 (inactive)
16,GGCUCAAGUUCAACGAGUUTT against ARL4C,-0.61 (inactive)
17,GAAAUACCCUAUUACCAAATT against MED26,-1.86 (active)
18,AAGAGAUUUUUGUAACUGATT against BCL2L14,-0.859 (inactive)
19,GUUCAUCUCUUGUAAGGAUTT against CABP5,0.372 (inactive)
20,GAGUCGAGAAGAUAAUGGATT against RABGEF1,0.278 (inactive)
21,UGUUGUACCUCUAAUGUCATT against GPR172B,0.184 (inactive)
22,GGACUUUGCUGCCUAAAUUTT against PIP5K1A,0.0924 (inactive)

row,Sequence,median seed-adjusted z-score
1,GCACAAGGAGUGACCUUCUTT against GCHFR,-0.559 (inactive)
2,GGAAACUCGUCGUUCAAUATT against IL13RA1,0.269 (inactive)
3,GGUCAUAGCCUACUGUCUATT against SLC32A1,-0.251 (inactive)
4,GAGCGCCUCUAGAAUGUAATT against HMX1,1.3 (active)
5,CUAUCGACAUCAAGAGUUUTT against PSPC1,0.0612 (inactive)
6,AGCCUGCGGUUUUCUGUAUTT against SYT12,-0.329 (inactive)
7,GGUGUUUGAUUGUGAGAAUTT against UBE2G1,0.174 (inactive)
8,GCCCUGAAGAUAUCGUGAATT against PARVG,0.321 (inactive)
9,GAUUCACAUCGUCAAGAAATT against ZNF317,0.087 (inactive)
10,GCAUUGAGAUGUUCCACAATT against TUFM,1.07 (active)
11,GGAACACUCAUGACUGUAATT against ZNF426,0.2 (inactive)
12,CAUCACCUGUAGAACCUGATT against PIAS2,-0.096 (inactive)
13,GGGCUACCAUCUCCUUUCATT against SLC23A3,-0.254 (inactive)
14,GGCUCUCUGUCAACUAUGATT against MGC21874,-0.354 (inactive)
15,GCAUCACGCUCUCGAAGCATT against PTBP1,0.578 (inactive)
16,GGUGAUCACCAAGAUCAAATT against ADCY3,-0.294 (inactive)
17,GUUUCAUCUGGGUUCGCUATT against SF3B3,-2.53 (active)
18,GCUAUGGUGCUGUCGCUUATT against RHOXF2,-0.331 (inactive)
19,GACAGAUGACUGAUCCUAATT against PSMD13,0.58 (inactive)
20,GCUGUAAACAGUCAUCAGATT against ZNF180,0 (inactive)
